The structures appear in SMILES notation. Compounds without any hit were thinned out: in the full panel of roughly 83,000, 20% have a hit.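 96-well plates, one dose, 48 hours. Percent growth reported; active if below 10.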 Values without a mark were called inactive. Calls of active or inactive are those of the source.

The values below come from PubChem BioAssay (NCI).

Some test systems named below: DU-145 prostate; K-562 leukemia; MALME-3M melanoma; MDA-MB-231 breast; RXF 393 renal; SF-268 CNS; SF-295 CNS; SF-539 CNS; UACC-257 melanoma; M14 melanoma; HCT-15 colon; HT29 colon; SNB-75 CNS; SNB-19 CNS; U251 CNS; PC-3 prostate; SK-MEL-5 melanoma; UACC-62 melanoma; LOX IMVI melanoma; SK-MEL-28 melanoma.
Common to all, as to test: NCI-60 one-dose screen, 48 h (100 = growth as untreated, 0 = no growth, -100 = all killed)
Common to all, as to conditions: 10 µM unless noted

Turning to `CN1CCN(c2ccc(Nc3nc(NCCCNS(=O)(=O)c4ccc(F)cc4)c4sccc4n3)cc2)CC1`, the growth in the assay with DU-145 prostate was 72.6%; in the assay on K-562 leukemia, 10.4%; in the assay with MALME-3M melanoma it was -66.2% (active); with MDA-MB-231 breast it was 43.2%; in the assay on RXF 393 renal it was 36.5%; in the assay on SF-268 CNS it was 60.3%. The growth with SF-295 CNS is 32.4%; in the assay with SF-539 CNS, -76% (active); in the assay with UACC-257 melanoma, -28.6% (active); in the assay on M14 melanoma, -21.3% (active); in the assay with HCT-15 colon it was 25.5%; in the assay on HT29 colon it was 11.4%. For the same molecule, the growth in the assay on SNB-75 CNS is 78.5%; in the assay on SNB-19 CNS it was 74.5%; with U251 CNS, 15.7%; in the assay with PC-3 prostate, 60.5%; with SK-MEL-5 melanoma, 20.5%; with UACC-62 melanoma it was 21.1%. Also, the growth with LOX IMVI melanoma was -5.7% (active); with SK-MEL-28 melanoma it was -42.9% (active).
On to `O=C(CSc1nnc(-c2ccc(Cl)cc2)n1-c1ccccc1)Nc1ccc(Cl)cc1`, for which the growth is 62.1% with DU-145 prostate; 59.1% with K-562 leukemia; 51% in the assay on MALME-3M melanoma; 12.9% in the assay with MDA-MB-231 breast; 22.9% in the assay on RXF 393 renal; 41.4% in the assay on SF-268 CNS. In addition, the growth was 17.2% with SF-295 CNS; -15% (active) with SF-539 CNS; 88.2% in the assay with UACC-257 melanoma; 62.7% in the assay with M14 melanoma; 81.5% with HCT-15 colon; 62.6% with HT29 colon. Moreover, the growth in the assay on SNB-75 CNS is -11.2% (active); in the assay with SNB-19 CNS, 59.6%; with U251 CNS, 32.7%; in the assay on PC-3 prostate, 61.4%; in the assay with SK-MEL-5 melanoma, 82.2%; in the assay on UACC-62 melanoma, 76.1%. Further, the growth was 10.8% in the assay on LOX IMVI melanoma and 71.2% in the assay on SK-MEL-28 melanoma.
`NC1CC2(CCN(c3cnc(C(=O)Nc4cc(F)cc5cccnc45)cn3)CC2)C1`: the growth in the assay on DU-145 prostate was 81.3%; in the assay with K-562 leukemia it was -13.3% (active); in the assay with MALME-3M melanoma it was 96.2%; with MDA-MB-231 breast, 80.1%; in the assay with RXF 393 renal it was 73.5%; in the assay with SF-268 CNS it was 83.1%. Further, the growth is 58% in the assay with SF-295 CNS; 75.7% with SF-539 CNS; 103% with UACC-257 melanoma; 78.9% in the assay with M14 melanoma; 3.7% (active) in the assay with HCT-15 colon; 5.06% (active) in the assay with HT29 colon. The growth in the assay on SNB-75 CNS is 74.2%; in the assay on SNB-19 CNS, 83.1%; with U251 CNS, 57.1%; in the assay with PC-3 prostate, 76.6%; in the assay on SK-MEL-5 melanoma it was 95.3%; in the assay with UACC-62 melanoma, 95.4%. Moreover, the growth in the assay on LOX IMVI melanoma was -17% (active); with SK-MEL-28 melanoma it was 93.3%.
Take `C=C(C=O)[C@@H]1CC[C@]2(C(=O)O)CC[C@]3(C)C(CC[C@@H]4[C@@](C)(CCC#N)[C@H](C(=C)C=O)CC[C@]43C)[C@@H]12` (stereo not given in full): the growth in the assay with DU-145 prostate was 43.2%; in the assay on K-562 leukemia, 4.17% (active); with MALME-3M melanoma, 5.28% (active); with MDA-MB-231 breast it was 43.8%; with RXF 393 renal it was 44%; in the assay with SF-268 CNS, 64.9%. The growth in the assay with SF-295 CNS was 62.7%; in the assay on SF-539 CNS, 13.4%; in the assay with UACC-257 melanoma it was 12.4%; in the assay with M14 melanoma, 13.2%; in the assay with HCT-15 colon it was 4.88% (active); in the assay on HT29 colon, 0.538% (active). Besides, the growth in the assay on SNB-75 CNS is 59%; in the assay with SNB-19 CNS, 62.7%; in the assay on U251 CNS it was 5.39% (active); with PC-3 prostate, 30.3%; in the assay on SK-MEL-5 melanoma it was 26.3%; with UACC-62 melanoma, 30.9%. For the same molecule, the growth is -81.7% (active) in the assay with LOX IMVI melanoma and -5.57% (active) with SK-MEL-28 melanoma.
Take `NS(=O)(=O)c1ccc(Nc2nc(N/N=C/c3ccc4c(c3)OCO4)nc(Nc3ccccc3)n2)cc1`: the growth is 41% in the assay on DU-145 prostate; 33.2% in the assay with K-562 leukemia; 58.6% with MALME-3M melanoma; 59.6% with MDA-MB-231 breast; 22.4% in the assay on RXF 393 renal; 42.6% with SF-268 CNS. The growth in the assay with SF-295 CNS is 64.5%; in the assay on SF-539 CNS, 16.7%; in the assay on UACC-257 melanoma, 84.6%; in the assay on M14 melanoma it was 38.7%; in the assay on HCT-15 colon, 82.7%; in the assay on HT29 colon it was 40.2%. Further, the growth was 53.6% with SNB-75 CNS; 55.8% in the assay with SNB-19 CNS; 55.4% in the assay on U251 CNS; 59.1% with PC-3 prostate; 54.3% with SK-MEL-5 melanoma; 78.4% in the assay with UACC-62 melanoma. Further, the growth with LOX IMVI melanoma is 26.7%; in the assay with SK-MEL-28 melanoma, 67.5%.
For the molecule `Clc1ccc2[nH]cc(-c3cncn3CCc3ccc4c(c3)OCO4)c2c1`, the growth is 86.3% with DU-145 prostate; 48.8% with K-562 leukemia; 75.5% with MALME-3M melanoma; 65.8% with MDA-MB-231 breast; 54.7% in the assay on RXF 393 renal; 66.5% in the assay with SF-268 CNS. In addition, the growth was 58.4% in the assay on SF-295 CNS; 83.8% with SF-539 CNS; 57.5% in the assay on UACC-257 melanoma; 78.8% in the assay on M14 melanoma; 72% with HCT-15 colon; 70.5% with HT29 colon. The growth in the assay with SNB-75 CNS is 73.8%; with SNB-19 CNS, 82.1%; in the assay with U251 CNS, 69.9%; in the assay with PC-3 prostate, 51%; with SK-MEL-5 melanoma it was 33.8%; with UACC-62 melanoma, 62.3%. Moreover, the growth was 91.5% in the assay on LOX IMVI melanoma and 93.5% with SK-MEL-28 melanoma.
With `Cc1ccc2c(n1)C(=O)C(Cl)=C(Nc1cccc(C(F)(F)F)c1)C2=O`, the growth in the assay on DU-145 prostate is 98.7%; in the assay on K-562 leukemia it was 3.08% (active); in the assay with MALME-3M melanoma, -5.42% (active); in the assay on MDA-MB-231 breast it was 54.7%; in the assay on RXF 393 renal, -1.18% (active); with SF-268 CNS, 100%. In addition, the growth in the assay on SF-295 CNS is 110%; in the assay with SF-539 CNS, 106%; with UACC-257 melanoma, -4.17% (active); in the assay with M14 melanoma it was 80.4%; in the assay with HCT-15 colon, -61.1% (active); in the assay on HT29 colon, 105%. The growth was 109% in the assay on SNB-75 CNS; 101% in the assay with SNB-19 CNS; 95.7% with U251 CNS; 69.6% with PC-3 prostate; 96.9% in the assay with SK-MEL-5 melanoma; 97.6% in the assay with UACC-62 melanoma. Moreover, the growth was -61.8% (active) with LOX IMVI melanoma and 78.5% in the assay on SK-MEL-28 melanoma.
